According to PubChem BioAssay AID2014 (Sanford-Burnham Center for Chemical Genomics, 2009):
About 3,000 (1%) of roughly 290,000 compounds were called active. The rule behind the calls is not given here. The entries come from a sample that favours actives as a whole.

Biological target: Polyadenylate-binding protein 1 (Homo sapiens) (UniProt P11940)
Assay: PABP poly(A) RNA binding inhibitors, primary screen, biochemical, fluorescence polarization, uHTS (AID 2014);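 note: calls also rest on retests at 20 µM and on dose response follow-up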
Conditions: stronger effect = higher value

Chain of Polyadenylate-binding protein 1 (Homo sapiens) (P11940 whole entry, looked up): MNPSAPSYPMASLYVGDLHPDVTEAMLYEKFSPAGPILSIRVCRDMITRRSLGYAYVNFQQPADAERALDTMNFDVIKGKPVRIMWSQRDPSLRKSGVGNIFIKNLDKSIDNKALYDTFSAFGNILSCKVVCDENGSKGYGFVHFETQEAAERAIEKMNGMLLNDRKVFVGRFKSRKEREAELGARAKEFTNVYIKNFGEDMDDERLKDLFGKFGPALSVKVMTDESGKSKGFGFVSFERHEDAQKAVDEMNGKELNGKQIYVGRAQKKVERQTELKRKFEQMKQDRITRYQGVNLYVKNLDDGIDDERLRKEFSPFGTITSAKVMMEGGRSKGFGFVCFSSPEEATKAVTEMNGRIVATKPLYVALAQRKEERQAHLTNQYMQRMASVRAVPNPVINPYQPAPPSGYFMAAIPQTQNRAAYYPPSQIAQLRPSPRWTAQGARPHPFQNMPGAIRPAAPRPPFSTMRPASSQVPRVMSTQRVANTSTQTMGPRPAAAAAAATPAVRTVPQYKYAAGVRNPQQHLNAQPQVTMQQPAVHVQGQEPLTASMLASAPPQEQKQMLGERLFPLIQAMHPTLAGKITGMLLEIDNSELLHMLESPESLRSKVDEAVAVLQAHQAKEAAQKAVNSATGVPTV

SMILES: CCOC(=O)[C@@H]1[C@H]2COc3cc(OC)ccc3[C@@H]2N2C(=O)N(c3cccc(C)c3)C(=O)[C@@]12C
- inhibition (at 35 µM): 7.6% (inactive)

SMILES: CCC1(CC)Cc2ccccc2-c2nc(CCl)[nH]c(=O)c21
- inhibition (at 35 µM): -1.7% (inactive)

SMILES: Cc1cccc(NS(=O)(=O)c2cc(Cl)ccc2Cl)n1
- inhibition (at 35 µM): -4.9% (inactive)

SMILES: COc1ccc(/C=N/OCc2ccccc2C#N)c(OC)c1
- inhibition (at 35 µM): 12.1% (inactive)

SMILES: Cc1ccc2c(cnn2C(=O)CCC(=O)NC2CCCC2)c1
- inhibition (at 35 µM): -2.1% (inactive)

SMILES: Cc1cc([N+](=O)[O-])ccc1NC(=O)C1CCCO1 (configuration not stated)
- inhibition (at 35 µM): -5.5% (inactive)

SMILES: N#Cc1ccccc1CN1C(=O)S/C(=C/c2cccn2-c2cccc(C(=O)O)c2)C1=O
- inhibition (at 35 µM): 37.4% (active)
- inhibition (confirmation repeats, at 20 µM): 65.8%

SMILES: COc1ccc(C(=O)NC(C)c2nccs2)cc1OC1CCN(C(C)C)CC1 (configuration not stated)
- inhibition (at 35 µM): 1.2% (inactive)

SMILES: COc1ccc(Cc2nnc(NC(=O)Cc3cccs3)s2)cc1
- inhibition (at 35 µM): 72.4% (active)

SMILES: COc1ccc(-c2nn(-c3ccccc3)cc2/C=C2/SC(=S)N(CCCC(=O)O)C2=O)c(C)c1
- inhibition (at 35 µM): 4.8% (inactive)

SMILES: COc1ccccc1OCCCC(=O)Nc1ccc2c(c1)OCCO2
- inhibition (at 35 µM): 3.8% (inactive)

SMILES: COc1ccc(-c2cc(C(=O)N(C)Cc3ccc(OC)c(OC)c3OC)c3ccccc3n2)cc1OC
- inhibition (at 35 µM): 48% (inactive)

SMILES: Cc1nn(Cc2ccccc2)c2c1C(c1ccccc1)C(C#N)=C(N)O2 (configuration not stated)
- inhibition (at 35 µM): 5.6% (inactive)

SMILES: Fc1ccccc1N=C1Nc2cccc3cccc1c23
- inhibition (at 35 µM): -10.8% (inactive)

SMILES: CC[C@H]1CN2CCc3cc(OC)c(OC)cc3[C@@H]2C[C@@H]1C[C@H]1NCCc2cc(OC)c(OC)cc21
- inhibition (at 35 µM): 1.5% (inactive)

SMILES: Cc1cccc(N2CCN(C(=O)/C=C/c3ccco3)CC2)c1C
- inhibition (at 35 µM): -10.7% (active)
- inhibition (confirmation repeats, at 20 µM): 96.7%

SMILES: COc1ccc(CNC(=O)C(=O)NCC2OCCN2C(=O)c2ccc(OC)cc2)cc1 (configuration not stated)
- inhibition (at 35 µM): -1% (inactive)

SMILES: O=C(N/N=C/c1ccccc1O)/C(=C/c1ccccc1)CCO
- inhibition (at 35 µM): -0.9% (inactive)

SMILES: O=C(Nc1ncc2c(n1)CC(c1ccco1)CC2=O)c1ccc(Cl)cc1 (configuration not stated)
- inhibition (at 35 µM): 65.9% (active)

SMILES: CCc1ccc(OCC2c3cc(OC)c(OC)cc3CCN2C(C)=O)cc1 (configuration not stated)
- inhibition (at 35 µM): 6.8% (inactive)

SMILES: O=C(O)c1cc(S(=O)(=O)N(Cc2ccccc2)c2cccc(C(F)(F)F)c2)ccc1Cl
- inhibition (at 35 µM): 7.3% (inactive)

SMILES: O=C1c2ccccc2S(=O)(=O)N1Cc1c(F)cccc1Cl
- inhibition (at 35 µM): 5.7% (inactive)

SMILES: COc1ccc(C(CNC(=O)c2cc3c(s2)CCCC3)N2CCOCC2)cc1 (configuration not stated)
- inhibition (at 35 µM): 11.9% (inactive)

SMILES: Cc1c(C(=O)N2CCN(c3ccc(F)cc3)CC2)oc2c1C(=O)CCC2
- inhibition (at 35 µM): 5.7% (inactive)

SMILES: NC(=O)c1sc2nc3c(c(-c4ccccc4)c2c1N)CCC3
- inhibition (at 35 µM): -3.5% (inactive)
